For ten compounds, AC50 and outcome results are on record in PubChem BioAssay (EPA / NIEHS).

Results filed as inconclusive are left out. Active and inactive are the calls of the source. How the source made its calls: active means hit-call score of the fitted dose curve at least 0.9, where 1 is the maximum; inconclusive means response in the unintended direction; inactive means score below 0.9.

As a reminder, the AC50 is the midpoint of the concentration-response curve, whichever way the signal moves.

Assay [1] has as its system 5-hydroxytryptamine receptor 2C (pig). The assay is described as follows: NVS_GPCR_p5HT2C: NovaScreen (NVS) G Protein-Coupled Receptor Assay for pig Serotonin, 5-Hydroxytryptamine Receptor 2C (5HT2C) (AID 2283288). An outline of the steps: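 Radioligand displacement on membranes from pig choroid plexus, detected by filter scintillation counting after 1 h. Tested first at a single 25 uM in duplicate, then in concentration-response for actives; DMSO served as baseline.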

Assay [2] has as its target rat Adrenergic, Alpha 1, Non-selective Receptor (Adra1), Adra1a (gene 29412) (UniProt P43140). Put plainly: NVS_GPCR_rAdra1_NonSelective: NovaScreen (NVS) G Protein-Coupled Receptor Assay for rat Adrenergic, Alpha 1, Non-selective Receptor (Adra1) (AID 2283289). An outline of the steps:
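Chemicals first screened in duplicate at 25 uM, then actives tested in concentration series up to 50 uM. Binding measured as displacement of radioligand from rat forebrain membrane receptors, 1 h, filtration with scintillation readout; DMSO baseline.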

The target of assay [3] is human Opioid Receptor Mu (Opiate Mu), OPRM1 (gene 4988) (UniProt P35372). Put plainly: NVS_GPCR_hOpiate_mu: NovaScreen (NVS) G Protein-Coupled Receptor Assay for human Opioid Receptor Mu (Opiate Mu) (AID 2283290).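 Further: hits lower bound tracer signal versus DMSO meaning displacement of the ligand.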 A digest of the protocol: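 Radioligand displacement binding on membranes from CHO cells expressing the receptor, 2.5 h after dosing, filter-based scintillation counting; loss of signal vs DMSO baseline. Screened in duplicate at 25 uM, actives then run in concentration series.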
Sequence of human Opioid Receptor Mu (Opiate Mu), OPRM1 (gene 4988) (P35372 whole entry, looked up): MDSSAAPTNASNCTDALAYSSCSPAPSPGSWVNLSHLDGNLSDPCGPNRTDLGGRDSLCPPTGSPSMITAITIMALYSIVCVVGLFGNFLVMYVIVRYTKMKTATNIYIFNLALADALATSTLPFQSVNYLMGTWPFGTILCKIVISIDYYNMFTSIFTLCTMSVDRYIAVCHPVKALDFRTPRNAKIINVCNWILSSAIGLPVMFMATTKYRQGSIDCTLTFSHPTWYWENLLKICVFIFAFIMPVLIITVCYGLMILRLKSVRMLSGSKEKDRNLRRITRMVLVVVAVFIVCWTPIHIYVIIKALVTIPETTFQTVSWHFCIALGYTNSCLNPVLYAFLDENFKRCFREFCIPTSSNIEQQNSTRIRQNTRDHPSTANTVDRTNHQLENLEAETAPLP

Assay [4] concerns the target rat Serotonin, 5-Hydroxytryptamine Receptor (5HT), Non-Selective Binding, Htr1a (gene 24473) (UniProt P19327). The assay is described as follows: NVS_GPCR_r5HT_NonSelective: NovaScreen (NVS) G Protein-Coupled Receptor Assay for rat Serotonin, 5-Hydroxytryptamine Receptor (5HT), Non-Selective Binding (AID 2283295). A digest of the protocol: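 Rat cortex membrane preparation incubated 1 h with radioligand and test chemical; bound radioactivity counted after filtration. Screening began in duplicate at 25 uM with concentration-series follow-up; fitting relative to DMSO.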

The target of assay [5] is rat Adrenergic, Alpha 1A Receptor (Adra1A), Adra1a (gene 29412) (UniProt P43140). The assay is described as follows: NVS_GPCR_rAdra1A: NovaScreen (NVS) G Protein-Coupled Receptor Assay for rat Adrenergic, Alpha 1A Receptor (Adra1A) (AID 2283296). An outline of the steps: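 Filter radiodetection after 1 h competitive binding on CEC-pretreated rat cortical membranes. Duplicate single-point screening at 25 uM; active chemicals retested across concentration series.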
Sequence of rat Adrenergic, Alpha 1A Receptor (Adra1A), Adra1a (gene 29412) (P43140 whole entry, looked up): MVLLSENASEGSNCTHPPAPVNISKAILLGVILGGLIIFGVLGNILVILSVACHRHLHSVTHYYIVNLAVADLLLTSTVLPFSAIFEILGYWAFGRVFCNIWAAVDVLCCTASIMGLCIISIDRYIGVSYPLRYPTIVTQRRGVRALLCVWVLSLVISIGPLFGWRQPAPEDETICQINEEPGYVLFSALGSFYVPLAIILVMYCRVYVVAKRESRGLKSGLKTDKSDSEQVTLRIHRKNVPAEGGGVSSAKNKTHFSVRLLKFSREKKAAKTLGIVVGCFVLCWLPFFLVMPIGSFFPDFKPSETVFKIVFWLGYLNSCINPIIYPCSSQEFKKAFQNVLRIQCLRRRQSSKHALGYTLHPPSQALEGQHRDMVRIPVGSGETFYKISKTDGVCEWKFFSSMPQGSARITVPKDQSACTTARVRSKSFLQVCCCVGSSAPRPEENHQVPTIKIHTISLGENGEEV

Assay [6] concerns the target rat Adrenergic Receptor, Beta (Adrb), Non-selective Binding, Adrb1 (gene 24925) (UniProt P18090). The assay is described as follows: NVS_GPCR_rAdrb_NonSelective: NovaScreen (NVS) G Protein-Coupled Receptor Assay for rat Adrenergic Receptor, Beta (Adrb), Non-selective Binding (AID 2283298). An outline of the steps:
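Rat cortical membranes incubated 1 h with beta-adrenergic radioligand and test chemical; bound ligand measured by filtration and scintillation counting. Screen at 25 uM duplicate, then concentration series with 50 uM maximum; loss of signal versus DMSO.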

Assay [7] deals with rat Histamine Receptor (H3), Hrh3 (gene 85268) (UniProt Q9QYN8). Put plainly: NVS_GPCR_rH3: NovaScreen (NVS) G Protein-Coupled Receptor Assay for rat Histamine Receptor (H3) (AID 2283303). An outline of the steps:
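Filter-binding radioligand competition on rat forebrain membranes, 1 h incubation; compounds screened at 25 µM in duplicate and followed in concentration series to 50 µM, loss of bound signal vs DMSO.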

In assay [8] the target is Adra2b (gene 24174) (UniProt P19328). Put plainly: NVS_GPCR_rmAdra2B: NovaScreen (NVS) G Protein-Coupled Receptor Assay for hybird cells Adrenergic, Alpha 2B Receptor (Adra2B) (AID 2283306). A digest of the protocol:
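Compounds screened first at 25 uM in duplicate, with actives followed up in concentration-response; specific radioligand displacement from hybrid neuroglioma/blastoma cell membrane preparations measured by filter scintillation counting after 1 h, normalized to DMSO.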

Assay [9] has as its target rat Neonicotinoid receptor (NNR), Chrna7 (gene 25302) (UniProt Q05941). Put plainly: NVS_LGIC_rNNR_BungSens: NovaScreen (NVS) Ligand-Gated Ion Channel Assay for rat Neonicotinoid receptor (NNR) (AID 2283315). A digest of the protocol:
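Rat cortical membrane preparation incubated 2.5 h with tritiated or iodinated radioligand and test chemical. Bound radioactivity was filtered and counted by scintillation, and displacement was analysed against DMSO.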

Assay [10] concerns the target rat Opioid Receptor, Non-selective Binding, Oprm1 (gene 25601) (UniProt P33535). Put plainly: NVS_GPCR_rOpiate_NonSelective: NovaScreen (NVS) G Protein-Coupled Receptor Assay for rat Opioid Receptor, Non-selective Binding (AID 2283318). A digest of the protocol:
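Filter-based radioligand displacement using rat forebrain membrane preparations, measured 1.5 h post-dosing. Single-concentration duplicate screen at 25 uM, follow-up in concentration series; activity taken as signal loss relative to DMSO.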

Assay [11] is described as follows: NVS_IC_rCaDHPRCh_L: NovaScreen (NVS) Ion Channel Assay for rat Calcium Channel, Type L, Dihydropyridine Site (CaDHPRCh_L) (AID 2283320). An outline of the steps:
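Rat cortex membrane preparation; dihydropyridine-site radioligand displacement read 1 h post-dose by filtration and scintillation. Primary single-point screen 25 uM in duplicate, then concentration series to 50 uM maximum; DMSO as negative control.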

For assay [12], the target named is rat Vasopressin 1 Receptor (V1), Avpr1a (gene 25107) (UniProt P30560). The assay is described as follows: NVS_GPCR_rV1: NovaScreen (NVS) G Protein-Coupled Receptor Assay for rat Vasopressin 1 Receptor (V1) (AID 2283316). An outline of the steps: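 Concentration-response up to 50 uM for chemicals passing a threshold such as 30% inhibition in an initial duplicate 25 uM screen. Displacement of radioligand from rat liver membranes measured after 1.5 h by filtration and scintillation.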

For assay [13], the target named is mouse Cholecystokinin, CCK2 Receptor (CCKB), Cckbr (gene 12426) (UniProt P56481). Put plainly: NVS_GPCR_mCKKBCentral: NovaScreen (NVS) G Protein-Coupled Receptor Assay for mouse Cholecystokinin, CCK2 Receptor (CCKB) (AID 2283293). A digest of the protocol: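 Mouse forebrain membrane preparation incubated 2 h with chemical and radioligand; bound radioactivity counted after filtration. Single-concentration duplicate screen at 25 uM, then concentration series to 50 uM max for hits, DMSO as baseline.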

Assay [14] addresses rat Neurokinin-3 Receptor (NK3), Tacr3 (gene 24808) (UniProt P16177). The assay is described as follows: NVS_GPCR_rNK3: NovaScreen (NVS) G Protein-Coupled Receptor Assay for rat Neurokinin-3 Receptor (NK3) (AID 2283310). An outline of the steps:
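Filter-based radioligand displacement on rat cortex membrane preparations, read by scintillation 2 h post-dose. Chemicals first tested in duplicate at 25 uM; actives followed up in concentration series with a 50 uM maximum.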

Assay [15] has as its target rat Opioid Receptor, Non-selective Sodium (Na+) Binding, Oprm1 (gene 25601) (UniProt P33535). The assay is described as follows: NVS_GPCR_rOpiate_NonSelectiveNa: NovaScreen (NVS) G Protein-Coupled Receptor Assay for rat Opioid Receptor, Non-selective Sodium (Na+) Binding (AID 2283311). A digest of the protocol: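 Filtration radioligand binding on rat forebrain membrane preparations, read 1.5 h after dosing. Single-concentration 25 µM primary screen in duplicate, followed by singleton concentration series to 50 µM max for actives; DMSO baseline.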

In assay [16] the target is rat Somatostatin Receptor (SST), Sstr1 (gene 25033) (UniProt P28646). The assay is described as follows: NVS_GPCR_rSST: NovaScreen (NVS) G Protein-Coupled Receptor Assay for rat Somatostatin Receptor (SST) (AID 2283314). A digest of the protocol:
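Single-concentration duplicate screen (25 uM), then concentration-response up to 50 uM for chemicals passing a threshold such as 30% inhibition. Membranes came from rat forebrain. Binding was measured 1 h post-dose by filter radiodetection and scintillation, relative to DMSO.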

Assay [17] addresses rat Adrenergic Receptor, Alpha 2 (Adra2), Non-selective Binding, Adra2a (gene 25083) (UniProt P22909). Put plainly: NVS_GPCR_rAdra2_NonSelective: NovaScreen (NVS) G Protein-Coupled Receptor Assay for rat Adrenergic Receptor, Alpha 2 (Adra2), Non-selective Binding (AID 2283299). A digest of the protocol: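 Filter-based scintillation counting of radioligand binding to rat cortical membrane receptors, measured 1.25 hours post-dosing; loss of signal versus DMSO indicates displacement. Initial single-concentration duplicate at 25 uM, then concentration series.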

Sequence of rat Adrenergic Receptor, Beta (Adrb), Non-selective Binding, Adrb1 (gene 24925) (P18090 whole entry, looked up): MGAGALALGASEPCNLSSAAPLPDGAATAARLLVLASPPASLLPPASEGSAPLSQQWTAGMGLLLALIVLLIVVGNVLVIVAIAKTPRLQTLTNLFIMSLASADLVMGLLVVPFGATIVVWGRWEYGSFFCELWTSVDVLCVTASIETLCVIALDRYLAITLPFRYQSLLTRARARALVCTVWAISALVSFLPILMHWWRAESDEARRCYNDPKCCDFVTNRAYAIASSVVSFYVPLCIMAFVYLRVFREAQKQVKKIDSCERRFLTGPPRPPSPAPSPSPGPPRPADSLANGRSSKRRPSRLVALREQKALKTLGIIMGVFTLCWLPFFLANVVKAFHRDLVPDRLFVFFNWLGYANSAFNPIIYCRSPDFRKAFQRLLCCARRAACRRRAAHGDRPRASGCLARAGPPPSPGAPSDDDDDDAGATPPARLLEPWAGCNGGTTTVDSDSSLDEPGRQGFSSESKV
Sequence of rat Neonicotinoid receptor (NNR), Chrna7 (gene 25302) (Q05941 whole entry, looked up): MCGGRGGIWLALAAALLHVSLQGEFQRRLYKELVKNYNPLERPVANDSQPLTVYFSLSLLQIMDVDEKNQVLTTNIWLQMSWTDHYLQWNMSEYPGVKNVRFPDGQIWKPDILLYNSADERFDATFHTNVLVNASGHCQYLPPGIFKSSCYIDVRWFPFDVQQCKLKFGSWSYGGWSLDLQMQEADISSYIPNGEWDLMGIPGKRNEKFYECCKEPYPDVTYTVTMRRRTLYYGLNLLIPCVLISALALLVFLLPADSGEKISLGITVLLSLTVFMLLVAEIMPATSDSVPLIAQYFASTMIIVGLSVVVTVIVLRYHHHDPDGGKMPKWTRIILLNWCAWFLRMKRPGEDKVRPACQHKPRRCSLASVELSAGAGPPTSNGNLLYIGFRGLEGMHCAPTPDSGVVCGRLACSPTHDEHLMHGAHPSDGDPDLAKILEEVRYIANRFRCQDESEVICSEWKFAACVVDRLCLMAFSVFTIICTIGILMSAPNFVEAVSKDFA
Sequence of rat Adrenergic, Alpha 1, Non-selective Receptor (Adra1), Adra1a (gene 29412) (P43140 whole entry, looked up): as the sequence (P43140 whole entry, looked up) above
Sequence of rat Serotonin, 5-Hydroxytryptamine Receptor (5HT), Non-Selective Binding, Htr1a (gene 24473) (P19327 whole entry, looked up): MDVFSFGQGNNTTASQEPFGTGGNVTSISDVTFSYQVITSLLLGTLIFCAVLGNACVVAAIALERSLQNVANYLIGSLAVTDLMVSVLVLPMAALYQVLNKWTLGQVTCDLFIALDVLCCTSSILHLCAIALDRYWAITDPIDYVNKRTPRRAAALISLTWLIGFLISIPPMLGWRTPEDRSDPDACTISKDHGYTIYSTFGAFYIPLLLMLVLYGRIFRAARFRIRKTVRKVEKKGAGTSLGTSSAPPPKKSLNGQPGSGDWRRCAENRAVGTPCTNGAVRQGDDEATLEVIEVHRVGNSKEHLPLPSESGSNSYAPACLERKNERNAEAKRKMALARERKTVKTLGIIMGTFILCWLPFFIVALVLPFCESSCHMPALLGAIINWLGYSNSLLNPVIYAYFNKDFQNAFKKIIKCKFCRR
Sequence of rat Opioid Receptor, Non-selective Binding, Oprm1 (gene 25601) (P33535 whole entry, looked up): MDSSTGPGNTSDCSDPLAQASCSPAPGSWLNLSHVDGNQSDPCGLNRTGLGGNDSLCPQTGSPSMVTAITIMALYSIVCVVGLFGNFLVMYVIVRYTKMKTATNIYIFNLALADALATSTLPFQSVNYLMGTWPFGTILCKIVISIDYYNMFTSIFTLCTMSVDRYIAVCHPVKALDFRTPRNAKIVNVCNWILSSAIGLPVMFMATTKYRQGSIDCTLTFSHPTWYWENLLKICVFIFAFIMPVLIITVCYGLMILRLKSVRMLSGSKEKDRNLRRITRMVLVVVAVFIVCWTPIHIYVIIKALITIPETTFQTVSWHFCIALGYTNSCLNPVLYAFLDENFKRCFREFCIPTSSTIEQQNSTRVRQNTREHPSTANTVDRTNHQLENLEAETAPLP
Sequence of Adra2b (gene 24174) (P19328 whole entry, looked up): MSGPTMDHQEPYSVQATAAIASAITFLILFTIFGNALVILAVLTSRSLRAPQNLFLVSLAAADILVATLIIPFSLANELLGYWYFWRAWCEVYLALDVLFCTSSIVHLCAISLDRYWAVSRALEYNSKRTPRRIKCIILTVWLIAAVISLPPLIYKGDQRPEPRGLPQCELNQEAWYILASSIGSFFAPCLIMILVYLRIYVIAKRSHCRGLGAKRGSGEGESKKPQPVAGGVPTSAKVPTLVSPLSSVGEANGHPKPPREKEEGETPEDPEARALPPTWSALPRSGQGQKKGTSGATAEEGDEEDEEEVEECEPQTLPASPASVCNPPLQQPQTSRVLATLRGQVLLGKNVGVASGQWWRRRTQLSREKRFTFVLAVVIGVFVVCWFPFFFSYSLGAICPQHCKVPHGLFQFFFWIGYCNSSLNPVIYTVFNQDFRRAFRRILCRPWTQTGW
Sequence of rat Histamine Receptor (H3), Hrh3 (gene 85268) (Q9QYN8 whole entry, looked up): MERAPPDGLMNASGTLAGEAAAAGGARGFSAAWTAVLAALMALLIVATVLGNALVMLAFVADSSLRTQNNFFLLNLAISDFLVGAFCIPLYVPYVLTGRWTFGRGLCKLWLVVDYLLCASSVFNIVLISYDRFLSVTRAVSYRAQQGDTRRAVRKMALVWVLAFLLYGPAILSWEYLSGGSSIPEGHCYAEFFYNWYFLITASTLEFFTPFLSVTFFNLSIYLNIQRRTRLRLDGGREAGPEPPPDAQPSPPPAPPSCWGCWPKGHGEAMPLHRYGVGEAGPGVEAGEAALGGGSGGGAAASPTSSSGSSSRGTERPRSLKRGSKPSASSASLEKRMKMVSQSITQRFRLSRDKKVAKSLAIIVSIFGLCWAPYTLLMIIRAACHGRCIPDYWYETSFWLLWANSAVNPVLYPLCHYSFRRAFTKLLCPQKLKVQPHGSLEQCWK
Sequence of rat Opioid Receptor, Non-selective Sodium (Na+) Binding, Oprm1 (gene 25601) (P33535 whole entry, looked up): as the sequence (P33535 whole entry, looked up) above
Sequence of rat Somatostatin Receptor (SST), Sstr1 (gene 25033) (P28646 whole entry, looked up): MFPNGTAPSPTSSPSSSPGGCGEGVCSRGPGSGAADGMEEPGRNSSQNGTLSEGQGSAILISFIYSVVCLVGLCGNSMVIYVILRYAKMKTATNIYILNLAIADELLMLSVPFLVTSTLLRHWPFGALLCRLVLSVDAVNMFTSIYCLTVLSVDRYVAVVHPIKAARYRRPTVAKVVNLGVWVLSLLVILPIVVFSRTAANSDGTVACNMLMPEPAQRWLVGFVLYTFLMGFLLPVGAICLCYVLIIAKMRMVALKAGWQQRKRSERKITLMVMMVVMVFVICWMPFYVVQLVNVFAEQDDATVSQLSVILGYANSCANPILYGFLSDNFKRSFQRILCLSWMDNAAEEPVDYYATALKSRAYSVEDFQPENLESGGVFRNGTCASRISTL

Consider `Cc1[nH]cnc1C[C@H]1CCc2c(C)c3ccccc3n2C1=O`, for which the AC50 in [1] is 0.116 µM (active); in assay [2], 3.15 µM (active); in assay [3] it was 6.29 µM (active); in assay [4] it was 4.63 µM (active); in [5], 8.9 µM (active); in [6], 4.78 µM (active). In addition, the values for the AC50 in [8], in assay [10] and in assay [11] were 3.68 µM (active), 9.93 µM (active) and 1.5 µM (active), respectively. The outcome in [7] and in [9] was inactive.
As to `CCOC(=O)COc1ccc2c(c1)CC(NCC(O)c1cccc(Cl)c1)CC2` (stereo unspecified), the AC50 in assay [1] was 13.2 µM (active); in assay [3] it was 5.18 µM (active); in [8], 11.2 µM (active). Besides, the compound was called inactive in [4] and in assay [11].
On to `CCCN(C1CCN(C(=O)C2CCNCC2)CC1)[C@@H]1CCc2ccc(OC)cc2C1`, for which the AC50 is 16.1 µM (active) in assay [2]; 25 µM (active) in assay [4]; 18.3 µM (active) in assay [6]; 0.914 µM (active) in [7]; 7.66 µM (active) in assay [8]. Besides, the compound was classed as inactive in assay [12] and in [11].
For the compound `COC(=O)c1c(Cl)c(Cl)c(C(=O)OC)c(Cl)c1Cl`, the compound was called inactive in assay [1].
As for `CNS(=O)(=O)c1cc(C(=O)N2CCC(CCN3C4CCC3CC(n3c(C)nc5ccccc53)C4)(c3cccc(F)c3)CC2)c(Cl)cc1F` (stereo unspecified), the AC50 was 1.92 µM (active) in assay [2]; 4.96 µM (active) in [3]; 14.9 µM (active) in [5]; 1.85 µM (active) in assay [7]; 7.6 µM (active) in assay [8]; 5.41 µM (active) in assay [14]. In addition, the half-maximal activity concentration (AC50) is 16.1 µM (active) in assay [15], 26.3 µM (active) in assay [9], 10.1 µM (active) in assay [10] and 6.97 µM (active) in assay [11]. For the same compound, the result in [13], in [4] and in assay [16] was inactive.
Regarding `O=C(O)CC(O)C(=O)O` (stereo unspecified), the result in [1], in assay [3], in assay [4] and in [10] was inactive.
With `Oc1ccc2c(c1)-c1ccccc1C2`, the AC50 in assay [1] is 4.27 µM (active).
For the compound `O=P(OC(CCl)CCl)(OC(CCl)CCl)OC(CCl)CCl`, in assay [1], the compound was classed as inactive. In addition, in [11], the AC50 was 6.41 µM (active).
Consider `CCN(C(=O)c1cc(C)cc(OC[C@H](C)Nc2ccncc2)c1)C(C)C`, for which the AC50 in assay [2] is 13.4 µM (active); in assay [5] it was 7.54 µM (active); in [17], 4.14 µM (active); in assay [7], 2.93 µM (active); in assay [8], 8.19 µM (active). Also, the call in assay [10] was inactive.
Turning to `CCn1nc(Cc2ccccc2)cc1C1CCN(C[C@H]2C[C@H](N(C)[C@@H](C(=O)O)C(C)C)C[C@@H]2c2cccc(F)c2)CC1`, the AC50 is 8.81 µM (active) in [3]; 7.28 µM (active) in assay [15]; 15.5 µM (active) in [9]; 4.11 µM (active) in [10]; 4.21 µM (active) in [11]. Also, in assay [6], the compound was classed as inactive.
